AmpC inh det: Promiscuous and Specific Inhibitors of AmpC Beta-Lactamase (assay with detergent); purified AmpC, nitrocefin hydrolysis with detergent; AID 584, 2007; P00811; 0.09% of 71,000 active; Potency, µM (top dose mostly 28.7 µM), for the others: at the top dose activity change, negative = inhibition; active = well fitted curve in the direction sought with a large enough effect; inconclusive = small, poorly fitted or top-dose-only effect; also: % is scaled to controls: 0 for no effect and ±100 for the full control effect
Target sequence (P00811 whole entry, looked up): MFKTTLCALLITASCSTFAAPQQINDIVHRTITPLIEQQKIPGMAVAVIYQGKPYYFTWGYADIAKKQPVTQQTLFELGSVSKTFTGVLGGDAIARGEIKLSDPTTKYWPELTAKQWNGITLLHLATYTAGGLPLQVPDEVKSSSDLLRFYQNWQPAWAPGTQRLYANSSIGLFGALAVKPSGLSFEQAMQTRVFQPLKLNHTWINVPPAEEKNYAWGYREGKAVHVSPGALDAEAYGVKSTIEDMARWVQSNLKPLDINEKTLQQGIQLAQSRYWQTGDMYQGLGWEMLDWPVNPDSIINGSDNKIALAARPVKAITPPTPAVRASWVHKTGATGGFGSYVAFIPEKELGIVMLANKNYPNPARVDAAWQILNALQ
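E. coli AmpC (5.3 nM) in 20 mM phosphate pH 7.0 with 0.01% Triton X-100, preincubated 15 min RT with compound; nitrocefin (2 uL of 800 uM stock) hydrolysis followed by 480 nm absorbance every 20 s over 4 min.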
Prx2 Sm inh: Schistosoma Mansoni Peroxiredoxins (Prx2) | S. mansoni Prx2 activity coupled to TGR/GSH (TGR is thioredoxin glutathione reductase), NADPH fluorescence loss, qHTS | Potency, µM | 0.07% of 65,000 active
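Prx2 inhibition was measured as reduced NADPH consumption when electrons flowed from NADPH through TGR and glutathione to Prx2 and H2O2. Plates were read kinetically over 8 min; enzyme reagents were held at 4 deg C during dispensing.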
LT uptake inh: qHTS Assay for Anthrax Lethal Toxin Internalization; Cells, anthrax lethal toxin internalization, FRET ratio (460/530); 0.67% of 70,000 active; AID 912, 2007; Potency, µM (top dose mostly 40 µM), for inactives: at the highest dose activity change, negative = inhibition, most hits filed as inhibitors; also: % is scaled to controls: 0 for no effect and ±100 for the full control effect; nearly all actives have a fitted effect of over 50% in size
AmpC inh no det: Promiscuous and Specific Inhibitors of AmpC Beta-Lactamase (assay without detergent); Potency, µM (top dose mostly 28.7 µM), for inactives: top-dose activity change, negative = inhibition; AmpC nitrocefin hydrolysis, absorbance 480 nm, no detergent; 1.8% of 71,000 active; AID 585, 2007; also: % of control where 0% means no effect
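Enzyme, pH 7.0 phosphate. Compound titrations were pre-incubated with AmpC for 15 min at room temperature before nitrocefin (stock 800 uM) addition; product formation was recorded at 480 nm every 20 s for 4 min.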
Starred values were filed as active, the others as inactive; u = inconclusive; x = no result shown; + = active, no number; [ ] = dose if it differs, or a comment. In the library only some 2.6% were active in any assay of this set; here they are far more common. Unless noted, calls follow the shape of the full dose curve. Potency is read from the fitted curve at half-maximal effect.

SMILES	AmpC inh det	Prx2 Sm inh	LT uptake inh	AmpC inh no det
C[C@@H]1C=C[C@](Cc2ccccc2)(C(=O)NCCCNc2ncc(C(F)(F)F)cc2Cl)N1C(=O)c1ccccc1	8.5%	x	-32.7%	51.4%
Cc1onc(-c2ccccc2Cl)c1C(=O)N[C@H]1C(=O)N2[C@H]1SC(C)(C)[C@H]2C(=O)O	0.002µM*	>57	2.0%[3.58 µM]	0.00158µM*
COc1ccc(-c2nc3cnc(Oc4cccc(Cl)c4)nc3n(CCC#N)c2=O)cc1	1.0%	>57	u	12.8%
NC(=O)CI	-11.6%	u	0.5%	12.6µM*
C#CCCCO/N=C1/C[C@@H](O)[C@@H](O)[C@@H]2[C@@H]3C(=O)N(C4CCCCC4)C(=O)[C@H]3CC[C@H]12	x	x	-0.7%[8 µM]	x
O=C1c2ccccc2NC(c2ccco2)N1O (stereo unspecified)	0.2%	x	-3.1%	-8.8%
CCOC(=O)/C(C(C)=O)=C1\OC(=O)c2ccccc21	7.94µM*	>57	-3.9%	12.6µM*
Clc1ccc(-c2noc(CN3CCCCC3)n2)cc1	-4.9%[5.75 µM]	>57	4.0%[8 µM]	4.5%[5.75 µM]
Cn1c(=O)c(=O)n(C)c2cc(S(=O)(=O)N3CCOCC3)ccc21	-2.2%	>57	-6.6%	-15.6%
N#Cc1c(-c2ccc(Cl)cc2Cl)nc2n(c1=O)CCS2	-0.3%	>57	u	10µM*[single pt active]
CC(C)Cc1nnc(NS(=O)(=O)c2ccc(Cl)cc2)s1	25.3%	>57	-14.1%	3.98µM*[single pt active]
Oc1ccc2c3c1O[C@H]1c4c(c5ccccc5n4Cc4ccccc4)C[C@]4(O)[C@H](C2)N(CC2CC2)CC[C@@]314	-1.5%	>57	25.1µM*	34.9%
O=C(CC1SC2=NCCN2C1=O)Nc1ccc(Br)cc1 (stereo unspecified)	-1.5%	>57	u	7.8%
CC(=O)c1ccc(OCC(O)CN2CCC(C)CC2)cc1 (stereo unspecified)	12.3%	>57	-7.6%	3.98µM*[single pt active]
CCOC(=O)c1c(NC(=O)Cc2cccs2)sc2c1CCCC2	-6.3%	>57	12.6µM*	u
CN(C)c1ncnc2ccc(-c3cccc(NS(C)(=O)=O)c3)cc12	6.0%	>57	-17.2%	18.3%
CC(Oc1ccc(Cl)cc1Cl)C(=O)Nc1ccncc1 (stereo unspecified)	-3.1%	>57	7.94µM*	19.3%
O=C(Nc1nccs1)C1(S(=O)(=O)c2ccc(Cl)cc2)CC1	-3.2%	>57	8.3%	4.3%
Nc1ncnc2c1ncn2[C@@H]1CCCO1	10.1%	>57	9.4%	-2.9%
COc1cccc(C2c3c(oc4ccccc4c3=O)C(=O)N2CCCN2CCOCC2)c1 (stereo unspecified)	12.2%	>57	0.6%	3.98µM*[single pt active]
CCOC(=O)C1CCCN(c2c(NCC3CCCN3CC)c(=O)c2=O)C1 (stereo unspecified)	11.1%	>57	-11.4%	3.98µM*[single pt active]
O=C1c2ccccc2C(Nc2cccnc2)N1Cc1ccccc1Cl (stereo unspecified)	12.0%	>57	-14.6%	3.98µM*[single pt active]
CCOC(=O)c1cnc(N(C)C)nc1SC(=N)N	-1.9%[5.75 µM]	>57	-7.0%[8 µM]	3.5%[5.75 µM]
COc1ccccc1S(=O)Cc1ccc(C(=O)NC2CCCC2)o1 (stereo unspecified)	11.3%	>57	-19.3%	3.98µM*[single pt active]
COC(=O)CCc1nc2ccccc2[nH]c1=O	3.8%	>57	0.1%	-4.7%
SMILES	AmpC inh det	Prx2 Sm inh	LT uptake inh	AmpC inh no det
CCN1CCCC1Cn1c(-c2ccccc2)nc2c(N(CCOC)CCOC)nc(C)nc21 (stereo unspecified)	14.9%	x	7.8%	90.8%
Cc1cc(O)ccc1Nc1nc2ccccc2nc1Nc1ccc(O)cc1C	3.9%	x	15.6%	12.6µM*
CN(C)CN1CSC(=S)N(CN(C)C)C1	-5.7%[5.75 µM]	>57	-1.3%[8 µM]	-12.8%[5.75 µM]
COc1ccc(-c2nc(CS(=O)CC(=O)N3CCCC3)c(C)o2)cc1 (stereo unspecified)	14.1%	>57	15.0%	3.98µM*[single pt active]
CCOC(=O)N1CCN(c2c(NCc3ccccn3)c(=O)c2=O)CC1	14.9%	>57	-14.3%	3.98µM*[single pt active]
COc1ccc2[nH]cc(CCNc3ncnc4ccc(-c5c(C)noc5C)cc34)c2c1	9.5%	>57	1.3%	2.2%
O=C(c1ccco1)N1CCN(C(=O)c2cc3c(s2)-c2ccccc2OC3)CC1	10.7%	>57	-18.8%	135.5%
Oc1ccc(CN2CCN(Cc3ccccc3)CC2)c2cccnc12	1.6%	>57	u	8.5%
O=C(NCCC1=CCCCC1)C1CCN(S(=O)(=O)c2cccs2)CC1	10.0%	>57	8.9%	9.2%
Cc1ccc(OCC(O)CN2CCN(Cc3ccc4c(c3)OCO4)CC2)c(C)c1 (stereo unspecified)	-4.1%	>57	u	92.3%
Cc1sc2ncnc(Sc3nnnn3-c3ccccc3)c2c1C	-1.9%	>57	-2.0%	6.9%
COc1ccc(C)cc1NC(=O)c1ccoc1C	1.6%	x	7.5%	2.3%
Cc1ccc(NC(=O)CSC(N)=O)cc1Cl	24.6%	>57	14.8%	12.6µM*
Cn1nc(-c2ccc(Cl)cc2)c2cc(C(=O)N3CCC(N4CCCCC4)CC3)sc21	15.5%	>57	-7.1%	43.5%
COC(=O)C1=C(C)NC2=C(C(=O)CC(C)(C)C2)C1c1cccc(C)n1 (stereo unspecified)	11.2%	>57	28.4%	-0.4%
COc1cc2c(cc1OC)-c1nnc(-c3cccs3)n1C(C)(C)C2	9.5%	>57	-7.0%	3.98µM*[single pt active]
O=C(c1ccc(CSCc2ccccc2F)o1)N1CCN(c2ccc(N3CCOCC3)nn2)CC1	10.8%	>57	7.94µM*	162.2%
COc1cc(C(=O)OCC(=O)Nc2cc(C)on2)ccc1OCc1ccccc1Cl	-1.8%	>57	2.3%	12.6µM*
COc1ccc(C2CC(=O)c3cnc(NC(=O)c4ccccc4)nc3C2)cc1OC (stereo unspecified)	9.5%	>57	-24.8%	3.98µM*[single pt active]
c1csc(Cc2nc(-c3ccc(-n4cccc4)cc3)no2)c1	12.5%	>57	2.4%	12.6µM*
CCN(CC)CCCCn1c(-c2ccccc2)nc2c(Nc3ccccc3)nc(C)nc21	14.9%	x	15.8µM*	84.0%
CN(Cc1ccccc1)C(=O)CCC(=O)N(C)Cc1ccccc1	-1.2%	x	-1.4%	39.3%
COc1ccc2c(c1)c(CCN1CCOCC1)c(C)n2C(=O)c1cccc(Cl)c1Cl	x	x	12.6µM*	x
COc1ccccc1S(=O)(=O)Cc1ccc(C(=O)NCCN(C)C)o1	5.1%	>57	-12.7%	-1.8%
COc1ccccc1S(=O)Cc1ccc(C(=O)NCCc2ccc(Cl)cc2)o1 (stereo unspecified)	10.8%	>57	2.51µM*	73.2%
SMILES	AmpC inh det	Prx2 Sm inh	LT uptake inh	AmpC inh no det
O=C(Nc1nc(-c2ccccc2)cs1)c1cccs1	6.5%	x	10µM*	-15.7%
CCOC(=O)c1c(NC(=O)c2ccc(Br)o2)sc(C)c1CC	6.1%	x	5.01µM*	8.5%
CCc1ccccc1	22.2%	x	18.8%	-10.1%
CNC(=O)[C@@H]1O[C@@H](n2cnc3c(NCc4ccc(N)cc4)ncnc32)[C@@H](O)[C@H]1O	0.4%	>57	-6.8%	-1.8%
O=C(NCCc1ccccc1)c1noc2c1CCc1ccccc1-2	-4.6%	>57	-10.8%	-24.5%
COc1cccc(-c2ccc3ncnc(N(C)Cc4ccco4)c3c2)c1	10µM*	>57	u	6.31µM*

Assay outcomes (PubChem BioAssay)
